Experimental data published in PubChem BioAssay (NCI).
Where “and” joins values, the source holds several entries; their conditions need not be identical. Identical values can stand only once. The panel holds about 83,000 compounds, 20% with a hit somewhere; the sample as a whole holds those more often.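 The endpoint reported here, percent growth, reads 100 for growth as untreated, 0 for no net growth and -100 for all cells dead.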 Calls of active or inactive are those of the source. Rule for the calls: active = growth percent below 10; inactive = the rest.

Tested on: MDA-MB-468 breast
Assay: NCI-60 one-dose screen, 48 h (100 = growth as untreated, 0 = no growth, -100 = all killed)
Conditions: 10 µM unless noted

Compound	growth
O=C1C=CC(=O)N1c1cccc(N2C(=O)C=CC2=O)c1	51.5% (inactive)
C(=N\Nc1ccccn1)/c1ccccn1	-38.7% (active)
CC(=O)OC[C@H]1OC(Sc2sc(C(=O)c3ccc(Br)cc3)c(N)c2-c2nc3ccccc3s2)[C@H](OC(C)=O)[C@@H](OC(C)=O)[C@H]1OC(C)=O (some centres not stated)	91.9% (inactive)
COc1ccc(C(=O)c2cc3c(N)c(C(=O)Nc4cccc(Br)c4C)sc3nc2C)cc1	-1.96% (active)
COc1ccc(/C=C\c2cc(OC)c(OC)c(OC)c2)cc1OCC(=O)Nc1nc2ccccc2s1	9.63% (active)
C=CC1CN2CCC1CC2C(O)c1ccnc2ccc(OC)cc12 (configuration not stated)	102% (inactive)
NC(=S)N/N=C\c1nccc2c(C(F)(F)F)cccc12	-64.8% (active)
Clc1cc(Cl)cc(Nc2ccc3cc(OCCCN4CCOCC4)ccc3n2)c1	40.9% (inactive)
COc1cc(NCCCCCCCNC(C)C)c2nccc(C)c2c1	9.01% (active) and 13.7% (inactive)
C=C(c1ccc(C(=O)O)cc1)c1cc2c(cc1C)C(C)(C)CCC2(C)C	109% (inactive) and 103% (inactive)
COc1cc(NCCCN(CC(C)C)C2CCCC2)c2ncccc2c1	15.7% (inactive)
CC1=C(C(=O)Nc2ccccc2)C(c2ccc3c(c2)OCO3)NC(=S)N1 (configuration not stated)	108% (inactive)
O=C(c1ccccc1)C(Br)C(Br)c1cccc([N+](=O)[O-])c1 (configuration not stated)	-66.4% (active)
CCOC(=O)c1c(NC(=O)c2ccc(C(C)C)cc2)sc2c(CN(C)C)c(O)ccc12	-53.1% (active)
O=C(Nc1cccc(-n2cc(-c3ccncc3)c(-c3ccc(Cl)c(O)c3)n2)c1)c1ccc(N2CCOCC2)c(C(F)(F)F)c1	66% (inactive)
Cc1cc(Cl)ccc1Nc1nc(C(F)(F)F)ccc1C(=O)N/N=C/c1ccccc1Cl	6.05% (active)
O=C(/C=C/c1csc(Br)n1)NO	19% (inactive)
CCn1cc(-c2ccnc(NCCNS(=O)(=O)c3ccc(Br)cc3)c2)c(-c2cccc(OC)c2)n1	60.6% (inactive)
CCOc1ccc(-c2nc3ccc(-c4nc5ccc(N6CCN(C)CC6)cc5[nH]4)cc3[nH]2)cc1OCC	-44.5% (active)

Compound	growth
COc1ccc(/C=C2\N=C(c3cccnc3)N(c3ccccc3)NC2=O)cc1	94.1% (inactive)
COc1cc(C(=O)/C=C/c2ccc3nc(-c4cc(F)cc(F)c4)sc3c2)cc(OC)c1OC	120% (inactive)
FC(F)(F)Oc1ccc2nc3nc4ccc[nH]c4cc3c2c1	-25.5% (active)
CC(=O)O[C@H]1CC[C@]2(C)[C@H]3CC=C4[C@@H]5CC(C)(C)CC[C@]5(C(=O)NCCNCCNCCN)CC[C@@]4(C)[C@]3(C)CC[C@H]2C1(C)C	-14.5% (active)
O=S(=O)(NCCCNc1nccc(-c2c(-c3ccc(F)cc3)nc3sccn23)n1)c1ccc(F)cc1	50.5% (inactive)
O=S(=O)(O)C(Nc1ccccc1)c1ccccc1 (configuration not stated)	92.7% (inactive)
C/C(=N\Nc1ccc([N+](=O)[O-])cc1[N+](=O)[O-])c1ccc(Br)cc1	108% (inactive)
Cc1ccc(-c2csc(NC(=O)CN3CCN(c4cc5c(cc4F)c(=O)c(C(=O)O)cn5C4CC4)CC3)n2)cc1	3.21% (active)
Cn1cc(-c2nn3cc(-c4cccs4)nc3s2)c2cc(F)ccc21	44.4% (inactive)
CC1(C)C(N)=Nc2cc(OCCCN3Cc4ccccc4C3)c(OCC3CC3)cc21	47.3% (inactive)
N#CC1=C(N)Oc2c(c(N)nn2-c2ccccc2)C1c1ccc(Cl)cc1 (configuration not stated)	117% (inactive)
COc1cc2c(cc1NC(=O)C(Cl)Cl)-c1ccc(NC(=O)C(Cl)Cl)cc1C2	-58.3% (active)
Cc1ccc(C)c2c1CCC2C(C)C (configuration not stated)	106% (inactive)
Cn1c(=O)c2[nH]c(C3CC=CCC3)nc2n(C)c1=O (configuration not stated)	107% (inactive)
COc1ccc(N2C(=O)c3cc(OC)c(OC)cc3NC2SCc2ccccc2)cc1 (configuration not stated)	108% (inactive)
CCCCCCCCCCCCCCCC[N+]1(C)CCN(SN2CC[N+](C)(CCCCCCCCCCCCCCCC)CC2)CC1	52.2% (inactive)
COC(=O)/C=C1/SC(=Nc2cccc(OC)c2)N(CCc2c[nH]c3ccc(O)cc23)C1=O	49.3% (inactive)
O=C(CCCCCCCCC(=O)Nc1cccc(C2=NCCN2)c1)Nc1cccc(C2=NCCN2)c1	118% (inactive)
